Reference: the supplement of paper PMC11732987, “Enantioselective OTUD7B fragment discovery through chemoproteomics screening and high-throughput optimisation” (Communications Chemistry, 2025)
Values without a mark were called inactive.

What was measured:
Assay in all cases: log2 ratio of Biotin-Ahx-Ub-VS probe labelling (fragment/DMSO); higher = less target engagement (more negative = stronger competition), active = hit call of the paper (q ≤ 0.05, log2 ratio ≤ -1)
Conditions in all cases: compound concentration: 200 uM; treatment time: 3 h
ALG13 = molecular target: T1, ALG13 (UniProt Q9NP73)
T1 sequence (whole entry): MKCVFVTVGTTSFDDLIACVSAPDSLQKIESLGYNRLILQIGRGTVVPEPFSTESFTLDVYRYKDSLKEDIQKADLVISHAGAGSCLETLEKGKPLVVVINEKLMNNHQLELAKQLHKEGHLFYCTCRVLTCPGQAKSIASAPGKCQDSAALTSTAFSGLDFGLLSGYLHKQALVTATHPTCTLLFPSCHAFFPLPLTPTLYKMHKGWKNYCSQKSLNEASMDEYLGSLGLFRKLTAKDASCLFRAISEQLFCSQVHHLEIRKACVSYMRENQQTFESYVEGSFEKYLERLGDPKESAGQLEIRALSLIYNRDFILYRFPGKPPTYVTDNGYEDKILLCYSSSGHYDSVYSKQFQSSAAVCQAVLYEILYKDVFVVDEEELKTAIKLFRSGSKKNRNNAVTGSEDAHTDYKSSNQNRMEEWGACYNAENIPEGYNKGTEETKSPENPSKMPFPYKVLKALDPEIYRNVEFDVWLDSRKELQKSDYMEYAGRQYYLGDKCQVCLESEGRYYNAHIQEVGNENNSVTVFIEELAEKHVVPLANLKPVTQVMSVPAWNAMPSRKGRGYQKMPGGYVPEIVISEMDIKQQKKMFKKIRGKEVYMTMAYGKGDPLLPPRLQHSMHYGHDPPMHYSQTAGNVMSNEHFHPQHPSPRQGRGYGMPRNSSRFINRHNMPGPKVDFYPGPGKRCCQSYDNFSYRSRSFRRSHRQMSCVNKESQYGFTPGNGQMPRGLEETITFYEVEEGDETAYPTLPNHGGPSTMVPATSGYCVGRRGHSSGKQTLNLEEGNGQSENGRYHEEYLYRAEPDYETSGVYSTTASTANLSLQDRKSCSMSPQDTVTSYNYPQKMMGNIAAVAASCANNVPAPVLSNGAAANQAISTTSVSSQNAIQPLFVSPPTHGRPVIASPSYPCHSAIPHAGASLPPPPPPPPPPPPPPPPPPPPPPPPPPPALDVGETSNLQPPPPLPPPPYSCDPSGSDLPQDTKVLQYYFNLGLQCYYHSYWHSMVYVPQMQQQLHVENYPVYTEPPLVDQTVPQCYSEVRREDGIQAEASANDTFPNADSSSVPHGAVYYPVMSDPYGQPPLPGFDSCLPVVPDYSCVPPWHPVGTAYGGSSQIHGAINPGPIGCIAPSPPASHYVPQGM
In short: (§1)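 HEK293T lysate (495 µg per sample, in Tris/CHAPS/IGEPAL buffer with protease inhibitors) was exposed in triplicate for 3 h to fragment at 200 µM or to vehicle, then to Biotin-Ahx-Ub-VS at 0.5 µM final for 1 h. Labelled DUBs were enriched on NeutrAvidin, digested with LysC and trypsin, and analysed by diaPASEF LC-MS/MS. Spectronaut label-free quantities were normalised to the global median, and values are average log2 ratios of fragment over vehicle from an unpaired t-test. Only proteins with ≥2 unique peptides were used.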

ATXN3 = ATXN3 (UniProt P54252)
In short: as §1

BAP1 = molecular target: T2, BAP1 (UniProt Q92560)
T2 sequence (whole entry): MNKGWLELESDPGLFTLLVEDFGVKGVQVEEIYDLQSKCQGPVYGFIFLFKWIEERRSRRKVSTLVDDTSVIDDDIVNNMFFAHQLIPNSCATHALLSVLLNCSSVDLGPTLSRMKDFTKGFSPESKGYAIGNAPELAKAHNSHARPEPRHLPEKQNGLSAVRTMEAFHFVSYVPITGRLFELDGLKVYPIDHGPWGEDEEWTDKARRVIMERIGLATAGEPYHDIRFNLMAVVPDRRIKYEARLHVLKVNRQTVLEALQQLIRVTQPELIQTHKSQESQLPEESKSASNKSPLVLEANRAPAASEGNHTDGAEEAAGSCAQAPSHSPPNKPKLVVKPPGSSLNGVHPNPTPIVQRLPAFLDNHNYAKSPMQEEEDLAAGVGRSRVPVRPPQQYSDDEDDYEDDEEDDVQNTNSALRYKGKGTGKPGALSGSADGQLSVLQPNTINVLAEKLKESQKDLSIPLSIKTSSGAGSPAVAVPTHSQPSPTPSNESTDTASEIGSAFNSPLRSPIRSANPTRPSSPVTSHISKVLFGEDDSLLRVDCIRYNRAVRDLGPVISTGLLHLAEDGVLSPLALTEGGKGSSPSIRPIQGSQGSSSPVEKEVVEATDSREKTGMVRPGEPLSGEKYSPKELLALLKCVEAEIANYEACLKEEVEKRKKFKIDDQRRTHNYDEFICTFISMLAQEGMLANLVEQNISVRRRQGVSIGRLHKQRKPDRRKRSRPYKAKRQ
In short: as §1

EIF3F = EIF3F (UniProt O00303)
In short: as §1

EIF3H = EIF3H (UniProt O15372)
In short: as §1

FAM105A = molecular target: T3, FAM105A (UniProt Q9NUU6)
T3 sequence (whole entry): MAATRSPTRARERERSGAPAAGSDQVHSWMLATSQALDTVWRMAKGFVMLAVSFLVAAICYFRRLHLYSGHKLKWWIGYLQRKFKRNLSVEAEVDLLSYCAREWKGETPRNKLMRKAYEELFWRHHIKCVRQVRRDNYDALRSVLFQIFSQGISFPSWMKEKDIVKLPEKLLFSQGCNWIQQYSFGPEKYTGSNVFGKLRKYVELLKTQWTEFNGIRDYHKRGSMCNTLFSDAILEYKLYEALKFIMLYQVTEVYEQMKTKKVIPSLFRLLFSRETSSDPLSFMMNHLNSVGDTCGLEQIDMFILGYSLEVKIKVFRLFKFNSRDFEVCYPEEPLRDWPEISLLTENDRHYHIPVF
In short: as §1

OTUB1 = OTUB1 (UniProt Q96FW1)
In short: as §1

OTUD4 = molecular target: T4, OTUD4 (UniProt Q01804)
T4 sequence (whole entry): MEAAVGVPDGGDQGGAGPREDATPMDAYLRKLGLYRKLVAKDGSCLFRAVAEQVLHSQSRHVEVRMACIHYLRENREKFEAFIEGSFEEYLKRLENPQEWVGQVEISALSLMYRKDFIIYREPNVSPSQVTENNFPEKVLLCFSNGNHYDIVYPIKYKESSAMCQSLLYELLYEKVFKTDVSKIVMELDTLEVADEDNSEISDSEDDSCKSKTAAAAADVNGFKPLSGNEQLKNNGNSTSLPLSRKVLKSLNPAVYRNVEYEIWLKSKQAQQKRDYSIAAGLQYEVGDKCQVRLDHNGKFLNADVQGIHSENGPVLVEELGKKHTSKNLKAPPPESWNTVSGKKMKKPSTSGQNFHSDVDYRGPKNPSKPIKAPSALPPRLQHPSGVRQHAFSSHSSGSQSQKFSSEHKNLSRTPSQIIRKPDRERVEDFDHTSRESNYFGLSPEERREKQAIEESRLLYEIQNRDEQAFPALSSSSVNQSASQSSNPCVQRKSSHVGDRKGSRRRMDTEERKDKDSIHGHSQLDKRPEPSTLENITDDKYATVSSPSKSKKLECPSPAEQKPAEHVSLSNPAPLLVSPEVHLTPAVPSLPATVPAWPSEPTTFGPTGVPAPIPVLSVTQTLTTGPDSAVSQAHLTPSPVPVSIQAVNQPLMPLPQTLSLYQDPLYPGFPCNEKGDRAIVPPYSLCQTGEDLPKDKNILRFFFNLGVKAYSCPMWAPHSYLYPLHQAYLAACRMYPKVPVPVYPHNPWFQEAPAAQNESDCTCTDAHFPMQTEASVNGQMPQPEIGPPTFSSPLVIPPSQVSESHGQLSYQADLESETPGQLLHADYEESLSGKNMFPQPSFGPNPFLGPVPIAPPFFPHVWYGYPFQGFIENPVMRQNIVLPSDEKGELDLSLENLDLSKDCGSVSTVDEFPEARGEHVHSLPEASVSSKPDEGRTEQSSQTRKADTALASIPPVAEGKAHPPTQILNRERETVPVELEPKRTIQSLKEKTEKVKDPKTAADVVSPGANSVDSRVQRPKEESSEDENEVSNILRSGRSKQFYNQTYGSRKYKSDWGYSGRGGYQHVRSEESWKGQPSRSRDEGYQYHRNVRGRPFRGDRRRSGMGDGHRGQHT
In short: as §1

OTUD5 = molecular target: T5, OTUD5 (UniProt Q96G74)
T5 sequence (whole entry): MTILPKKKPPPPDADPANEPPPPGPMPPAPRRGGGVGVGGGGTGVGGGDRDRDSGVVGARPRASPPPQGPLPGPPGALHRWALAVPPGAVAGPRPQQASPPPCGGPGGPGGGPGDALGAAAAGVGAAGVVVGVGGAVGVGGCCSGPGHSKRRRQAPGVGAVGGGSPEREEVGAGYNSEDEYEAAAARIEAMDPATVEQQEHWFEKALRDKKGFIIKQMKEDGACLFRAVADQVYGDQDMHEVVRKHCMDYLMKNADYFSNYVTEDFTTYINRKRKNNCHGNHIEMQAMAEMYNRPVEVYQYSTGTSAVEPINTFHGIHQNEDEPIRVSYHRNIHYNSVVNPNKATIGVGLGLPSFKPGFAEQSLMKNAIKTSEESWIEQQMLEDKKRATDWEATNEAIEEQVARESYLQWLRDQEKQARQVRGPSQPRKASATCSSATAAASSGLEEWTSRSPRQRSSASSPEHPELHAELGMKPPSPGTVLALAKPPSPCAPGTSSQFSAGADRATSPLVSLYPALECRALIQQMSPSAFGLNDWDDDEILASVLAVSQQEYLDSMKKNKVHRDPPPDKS
In short: as §1

EIF3F, sequence (O00303 whole entry): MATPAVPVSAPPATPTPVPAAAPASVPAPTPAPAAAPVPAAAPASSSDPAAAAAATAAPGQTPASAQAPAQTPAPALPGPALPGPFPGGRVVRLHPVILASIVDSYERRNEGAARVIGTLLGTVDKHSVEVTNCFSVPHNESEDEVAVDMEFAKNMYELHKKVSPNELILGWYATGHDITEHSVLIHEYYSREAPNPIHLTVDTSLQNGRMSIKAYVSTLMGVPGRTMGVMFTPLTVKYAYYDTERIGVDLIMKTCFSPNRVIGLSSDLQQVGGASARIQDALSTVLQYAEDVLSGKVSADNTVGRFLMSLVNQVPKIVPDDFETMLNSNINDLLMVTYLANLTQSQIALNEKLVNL
OTUB1, sequence (Q96FW1 whole entry): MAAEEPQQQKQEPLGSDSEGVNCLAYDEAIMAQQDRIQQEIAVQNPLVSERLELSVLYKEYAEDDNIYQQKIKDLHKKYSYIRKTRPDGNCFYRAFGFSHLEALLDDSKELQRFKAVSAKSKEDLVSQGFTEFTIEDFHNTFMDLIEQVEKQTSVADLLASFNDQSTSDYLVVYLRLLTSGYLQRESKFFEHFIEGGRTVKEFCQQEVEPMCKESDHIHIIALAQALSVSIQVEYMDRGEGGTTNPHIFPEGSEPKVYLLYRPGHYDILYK
EIF3H, sequence (O15372 whole entry): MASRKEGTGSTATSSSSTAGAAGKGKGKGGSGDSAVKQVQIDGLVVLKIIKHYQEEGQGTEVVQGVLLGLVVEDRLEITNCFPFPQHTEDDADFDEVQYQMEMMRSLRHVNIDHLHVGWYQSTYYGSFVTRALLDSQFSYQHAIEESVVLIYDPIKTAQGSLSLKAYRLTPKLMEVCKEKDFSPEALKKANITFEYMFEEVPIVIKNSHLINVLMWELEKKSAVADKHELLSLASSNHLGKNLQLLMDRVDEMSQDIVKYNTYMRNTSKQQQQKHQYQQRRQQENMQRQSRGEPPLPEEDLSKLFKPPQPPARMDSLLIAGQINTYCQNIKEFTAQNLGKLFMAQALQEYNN
ATXN3, sequence (P54252 whole entry): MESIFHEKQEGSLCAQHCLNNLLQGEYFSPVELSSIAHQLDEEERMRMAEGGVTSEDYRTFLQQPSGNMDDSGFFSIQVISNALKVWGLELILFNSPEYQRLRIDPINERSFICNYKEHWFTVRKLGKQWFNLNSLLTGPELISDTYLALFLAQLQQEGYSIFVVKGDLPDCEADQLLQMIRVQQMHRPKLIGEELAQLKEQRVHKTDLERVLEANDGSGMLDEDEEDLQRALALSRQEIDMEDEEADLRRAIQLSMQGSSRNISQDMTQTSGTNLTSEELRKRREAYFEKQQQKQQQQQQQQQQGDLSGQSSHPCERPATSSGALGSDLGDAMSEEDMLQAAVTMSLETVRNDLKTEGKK

SMILES: O=C(CCl)N[C@H]1CC[C@@H](CO)CC1
- log2 ratio of Biotin-Ahx-Ub-VS probe labelling (ALG13): 0.27
- log2 ratio of Biotin-Ahx-Ub-VS probe labelling (ATXN3): -0.868
- log2 ratio of Biotin-Ahx-Ub-VS probe labelling (BAP1): -1.34 (active)
- log2 ratio of Biotin-Ahx-Ub-VS probe labelling (EIF3F): -0.486
- log2 ratio of Biotin-Ahx-Ub-VS probe labelling (EIF3H): 0.0529
- log2 ratio of Biotin-Ahx-Ub-VS probe labelling (FAM105A): -0.00946
- log2 ratio of Biotin-Ahx-Ub-VS probe labelling (OTUB1): -0.626
- log2 ratio of Biotin-Ahx-Ub-VS probe labelling (OTUD4): -0.852
- log2 ratio of Biotin-Ahx-Ub-VS probe labelling (OTUD5): -0.686
